Results taken from PubChem BioAssay (Tox21).
Records with an inconclusive call do not appear. The source made the active and inactive calls. Unless noted, calls come from the whole dose curve; as a rule, active = well fitted curve in the direction sought with a large enough effect in the repeat runs; inconclusive = weak or mixed curves; inactive = no such curve, though single readings can be large; an effect the other way counts as inactive or inconclusive.

Tests used:
[1] = biological target: Aryl hydrocarbon receptor (Homo sapiens) (UniProt P35869); test: qHTS assay to identify small molecule that activate the aryl hydrocarbon receptor (AhR) signaling pathway (AID 743085);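 note: HG2L7.5c1 human HepG2 liver cells with stably integrated DRE-driven firefly reporter; series mostly up to about 70 µM; nearly all actives have a fitted effect of over 15% in size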
Chain of Aryl hydrocarbon receptor (Homo sapiens) (P35869 whole entry, looked up): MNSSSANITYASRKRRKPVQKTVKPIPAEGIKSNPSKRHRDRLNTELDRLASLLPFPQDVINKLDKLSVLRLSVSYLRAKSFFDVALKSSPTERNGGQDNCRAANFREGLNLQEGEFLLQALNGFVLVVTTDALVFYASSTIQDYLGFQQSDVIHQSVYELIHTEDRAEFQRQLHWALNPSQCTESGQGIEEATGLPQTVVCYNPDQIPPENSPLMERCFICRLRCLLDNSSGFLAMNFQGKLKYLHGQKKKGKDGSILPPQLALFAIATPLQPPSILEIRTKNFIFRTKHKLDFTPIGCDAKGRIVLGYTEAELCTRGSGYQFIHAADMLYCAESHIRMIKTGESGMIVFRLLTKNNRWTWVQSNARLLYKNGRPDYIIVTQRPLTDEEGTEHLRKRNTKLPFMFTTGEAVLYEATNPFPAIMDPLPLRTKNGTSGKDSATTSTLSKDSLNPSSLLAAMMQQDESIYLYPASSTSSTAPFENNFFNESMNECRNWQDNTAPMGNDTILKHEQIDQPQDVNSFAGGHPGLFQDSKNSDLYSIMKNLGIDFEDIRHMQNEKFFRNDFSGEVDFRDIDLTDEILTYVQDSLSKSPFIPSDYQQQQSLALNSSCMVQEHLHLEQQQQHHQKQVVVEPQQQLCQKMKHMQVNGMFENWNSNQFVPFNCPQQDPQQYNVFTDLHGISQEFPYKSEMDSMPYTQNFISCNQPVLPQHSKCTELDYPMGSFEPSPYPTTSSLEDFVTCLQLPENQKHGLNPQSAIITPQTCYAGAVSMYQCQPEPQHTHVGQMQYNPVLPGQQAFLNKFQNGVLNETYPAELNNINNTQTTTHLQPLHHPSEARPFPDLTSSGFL
Summary of the method: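 Compounds were tested in HepG2 hepatocellular carcinoma cells harbouring a stably integrated luciferase gene under control of 20 DREs. Increased reporter signal after 24 h treatment at 37C was taken as AhR activation.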

[2] = qHTS assay to identify small molecule that activate the aryl hydrocarbon receptor (AhR) signaling pathway - cell viability counter screen (AID 743086);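 note: HepG2 liver cells carrying the AhR DRE luciferase reporter; series mostly up to about 70 µM; nearly all actives have a fitted effect of over 45% in size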
Summary of the method: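 Cytotoxicity counter screen: CellTiter-Fluor signal (30 min, 37 C) in 4000 HepG2 cells/well carrying the DRE-luciferase reporter, following 24 h compound exposure at 37 C.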

[3] = qHTS assay to identify small molecule antagonists of the peroxisome proliferator-activated receptor gamma (PPARg) signaling pathway - cell viability counter screen (AID 743194); note: nearly all actives have a fitted effect of over 55% in size
Summary of the method: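 Viability was measured as CellTiter-Glo luminescence in GeneBLAzer PPARg UAS-bla HEK293H cells. These cells had been exposed 17 h at 37 C to compounds together with rosiglitazone at 50 nM final, with the beta-lactamase readout taken in the same wells.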

[4] = qHTS assay for small molecule agonists of the antioxidant response element (ARE) signaling pathway (AID 743202; active = well fitted activation curve with a large enough effect in the signal ratio in the repeat runs, not every such curve was filed as active; the % refers to the signal ratio)
Summary of the method: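 After 16 hours of compound treatment at 37 C, HepG2 cells with a stably integrated ARE-driven beta-lactamase reporter were loaded 2 hours at room temperature with LiveBLAzer B/G FRET substrate and fluorescence intensity measured.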

[5] = qHTS assay for small molecule agonists of the antioxidant response element (ARE) signaling pathway - cell viability counter screen (AID 743203; calls by dose curve; note: nearly all actives have a fitted effect of over 55% in size)
Summary of the method: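 Viability counter screen: stably transfected ARE-bla HepG2 line, 16 hrs compound exposure at 37C/5% CO2, ATP-based CellTiter-Glo luminescence measured in the reporter wells.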

[6] = qHTS assay for small molecule activators of the heat shock response signaling pathway - cell viability counter screen (AID 743209); note: nearly all actives have a fitted effect of over 50% in size
Summary of the method: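 Viability of HSE-bla HeLa cells is measured with CellTiter-Glo in the wells already used for the reporter read. Compound exposure lasts 5 h at 37 C, and luminescence is read after 30 min at room temperature.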

[7] = qHTS assay for small molecule activators of the heat shock response signaling pathway (AID 743210; active = well fitted activation curve with a large enough effect in the signal ratio in the repeat runs, with a control signal flat, not every such curve was filed as active; the % refers to the signal ratio; note: series mostly up to about 63 µM)
Summary of the method: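 Compound exposure lasted 5 h at 37 C in HeLa cells carrying a heat-shock-element-driven beta-lactamase reporter. Read-out: fluorescence intensity after 2.5 h room-temperature loading with LiveBLAzer B/G FRET substrate.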

[8] = qHTS assay to identify small molecule agonists of the peroxisome proliferator-activated receptor delta (PPARd) signaling pathway - cell viability counter screen (AID 743211); note: nearly all actives have a fitted effect of over 55% in size
Summary of the method: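 Counter screen for cytotoxicity run in parallel with the PPARd reporter screen. Beta-lactamase reporter HEK293H cells exposed to compounds 17 h; ATP-based CellTiter-Glo luminescence quantified viability.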

[9] = biological target: Peroxisome proliferator-activated receptor delta (Homo sapiens) (UniProt Q03181); test: qHTS assay to identify small molecule agonists of the peroxisome proliferator-activated receptor delta (PPARd) signaling pathway (AID 743212; calls by dose curve;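 note: HEK293H cells with PPARd UAS beta-lactamase reporter GeneBLAzer system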)
Chain of Peroxisome proliferator-activated receptor delta (Homo sapiens) (Q03181 whole entry, looked up): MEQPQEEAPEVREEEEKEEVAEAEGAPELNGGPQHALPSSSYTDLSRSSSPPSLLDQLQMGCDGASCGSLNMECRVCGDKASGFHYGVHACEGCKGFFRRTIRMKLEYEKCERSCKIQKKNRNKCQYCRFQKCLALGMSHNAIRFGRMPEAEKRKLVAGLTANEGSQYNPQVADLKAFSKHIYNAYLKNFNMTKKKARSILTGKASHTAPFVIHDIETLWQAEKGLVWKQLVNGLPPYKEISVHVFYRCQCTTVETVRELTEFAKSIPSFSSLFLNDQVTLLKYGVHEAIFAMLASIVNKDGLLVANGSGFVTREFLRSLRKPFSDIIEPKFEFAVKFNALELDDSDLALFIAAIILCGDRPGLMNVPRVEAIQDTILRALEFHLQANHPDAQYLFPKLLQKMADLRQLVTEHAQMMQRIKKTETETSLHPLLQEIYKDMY
Summary of the method: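 Beta-lactamase reporter readout: a ratiometric FRET signal from the LiveBLAzer substrate after 2 h at room temperature. Compound exposure at 37 °C in PPARδ-bla HEK293H cells driven by an upstream activator sequence.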

[10] = qHTS assay to identify small molecule antagonists of the peroxisome proliferator-activated receptor delta (PPARd) signaling pathway - cell viability counter screen (AID 743213); note: nearly all actives have a fitted effect of over 50% in size
Summary of the method: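 HEK293H cells with the PPARd UAS-bla reporter, co-treated 17 h at 37 C with compounds and L165041 (300 nM final), were lysed with CellTiter-Glo. Luminescence indicated viable cell content.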

[11] = biological target: Peroxisome proliferator-activated receptor delta (Homo sapiens) (UniProt Q03181); test: qHTS assay to identify small molecule antagonists of the peroxisome proliferator-activated receptor delta (PPARd) signaling pathway (AID 743215; active = well fitted inhibition curve with a large enough effect in the signal ratio in the repeat runs, not every such curve was filed as active; the % refers to the signal ratio;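 note: cells stimulated with agonist L165041 at 300 nM final during compound exposure; series mostly up to about 62 µM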)
Summary of the method: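 Plated HEK293H PPARd-bla cells rested 5 h at 37 C and 5% CO2. Compound, then agonist L165041 at 300 nM final, was added; 17 h at 37 C followed. Substrate loading, 2 h room temperature, fluorescence measured.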

[12] = qHTS assay to identify small molecule agonists of the farnesoid-X-receptor (FXR) signaling pathway - cell viability counter screen (AID 743218); note: nearly all actives have a fitted effect of over 45% in size
Summary of the method: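 Viability of FXR-bla HEK 293T cells is measured by ATP-based CellTiter-Glo luminescence following 16 h compound treatment at 37 C and a prior 2 h room-temperature beta-lactamase substrate step.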

[13] = qHTS assay to identify small molecule antagonists of the farnesoid-X-receptor (FXR) signaling pathway - cell viability counter screen (AID 743221; active = well fitted cell-killing curve with a large enough effect in the repeat runs, not every such curve was filed as active; note: nearly all actives have a fitted effect of over 50% in size)
Summary of the method: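 Multiplexed counter screen: viability of FXR-bla HEK 293T cells under agonist stimulation by chenodeoxycholic acid (50 uM, final) and test compound for 16 h at 37 C, measured by CellTiter-Glo luminescence in the reporter wells.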

[14] = biological target: Peroxisome proliferator-activated receptor gamma (Homo sapiens) (UniProt P37231); test: qHTS assay to identify small molecule agonists of the peroxisome proliferator-activated receptor gamma (PPARg) signaling pathway (AID 743094; active = well fitted activation curve with a large enough effect in the signal ratio in the repeat runs, not every such curve was filed as active; the % refers to the signal ratio)
Chain of Peroxisome proliferator-activated receptor gamma (Homo sapiens) (P37231 whole entry, looked up): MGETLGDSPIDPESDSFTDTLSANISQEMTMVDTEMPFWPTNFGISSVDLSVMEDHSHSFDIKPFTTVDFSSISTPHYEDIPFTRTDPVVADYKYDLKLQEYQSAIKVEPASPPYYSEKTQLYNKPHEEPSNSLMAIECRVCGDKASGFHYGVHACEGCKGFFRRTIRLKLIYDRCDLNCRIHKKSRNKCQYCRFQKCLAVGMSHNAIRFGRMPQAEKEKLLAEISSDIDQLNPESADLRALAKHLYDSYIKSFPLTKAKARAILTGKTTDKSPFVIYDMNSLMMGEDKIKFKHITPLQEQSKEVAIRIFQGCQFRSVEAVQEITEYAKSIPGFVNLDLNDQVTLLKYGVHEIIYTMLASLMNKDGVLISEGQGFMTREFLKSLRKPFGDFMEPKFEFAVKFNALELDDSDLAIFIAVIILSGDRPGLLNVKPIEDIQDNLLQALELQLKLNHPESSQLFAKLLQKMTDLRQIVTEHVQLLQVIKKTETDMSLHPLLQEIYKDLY
Summary of the method: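 Reporter activation was scored by fluorescence of cleaved LiveBLAzer B/G substrate (1 h, room temperature) in PPARg-bla HEK293H cells previously treated 17 h at 37C with DMSO-dissolved compounds.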

[15] = biological target: Vitamin D3 receptor (Homo sapiens) (UniProt P11473); test: qHTS assay to identify small molecule agonists of the vitamin D receptor (VDR) signaling pathway (AID 743222; calls by dose curve)
Chain of Vitamin D3 receptor (Homo sapiens) (P11473 whole entry, looked up): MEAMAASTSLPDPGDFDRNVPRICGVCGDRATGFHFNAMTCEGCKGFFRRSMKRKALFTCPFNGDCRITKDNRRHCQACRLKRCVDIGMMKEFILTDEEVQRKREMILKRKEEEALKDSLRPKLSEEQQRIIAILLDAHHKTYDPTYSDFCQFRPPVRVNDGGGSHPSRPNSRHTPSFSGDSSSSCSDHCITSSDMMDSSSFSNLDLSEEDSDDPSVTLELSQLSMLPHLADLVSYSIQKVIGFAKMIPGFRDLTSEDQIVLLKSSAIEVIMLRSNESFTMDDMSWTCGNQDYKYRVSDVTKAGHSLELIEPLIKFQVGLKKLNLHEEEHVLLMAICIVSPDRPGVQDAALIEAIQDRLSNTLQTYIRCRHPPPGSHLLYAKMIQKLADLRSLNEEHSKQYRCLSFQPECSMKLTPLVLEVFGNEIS
Summary of the method: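 Fluorescence from cleaved LiveBLAzer B/G FRET substrate served as readout. VDR-bla cells had been treated 16 h at 37C with test compounds in DMSO, following a 4 h settling period, and substrate was loaded for 2 h at RT.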

[16] = qHTS assay to identify small molecule agonists of the vitamin D receptor (VDR) signaling pathway - cell viability counter screen (AID 743224); note: series mostly up to about 63 µM; nearly all actives have a fitted effect of over 50% in size
Summary of the method: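 Compounds were pin-transferred onto VDR-bla cells plated 4 h earlier; following 16 h incubation at 37C, cell viability was quantified by CellTiter-Glo luminescence after 30 min at room temperature.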

[17] = biological target: Peroxisome proliferator-activated receptor gamma (Homo sapiens) (UniProt P37231); test: qHTS assay to identify small molecule antagonists of the peroxisome proliferator-activated receptor gamma (PPARg) signaling pathway (AID 743191; calls by dose curve; note: series mostly up to about 63 µM; nearly all actives have a fitted effect of over 30% in size)
Summary of the method: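 Beta-lactamase reporter under UAS control in HEK293H PPARg-bla cells; compound treatment 17 h at 37C. Read-out: fluorescence intensity after 1 h room-temperature incubation with LiveBLAzer B/G FRET substrate.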

[18] = biological target: Vitamin D3 receptor (Homo sapiens) (UniProt P11473); test: qHTS assay to identify small molecule antagonists of the vitamin D receptor (VDR) signaling pathway (AID 743223; active = well fitted inhibition curve with a large enough effect in the signal ratio in the repeat runs, not every such curve was filed as active; the % refers to the signal ratio)
Summary of the method: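 Cells carrying a VDR-driven beta-lactamase reporter (VDR-bla) were co-treated with compound and 3 nM final 1alpha,25-dihydroxyvitamin D3 for 16 h at 37C; reporter activity was measured as FRET substrate fluorescence after 2 h at room temperature.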

[19] = biological target: Bile acid receptor (Homo sapiens) (UniProt Q96RI1); test: qHTS assay to identify small molecule antagonists of the farnesoid-X-receptor (FXR) signaling pathway (AID 743217; active = well fitted inhibition curve with a large enough effect in the signal ratio in the repeat runs, not every such curve was filed as active; the % refers to the signal ratio)
Chain of Bile acid receptor (Homo sapiens) (Q96RI1 whole entry, looked up): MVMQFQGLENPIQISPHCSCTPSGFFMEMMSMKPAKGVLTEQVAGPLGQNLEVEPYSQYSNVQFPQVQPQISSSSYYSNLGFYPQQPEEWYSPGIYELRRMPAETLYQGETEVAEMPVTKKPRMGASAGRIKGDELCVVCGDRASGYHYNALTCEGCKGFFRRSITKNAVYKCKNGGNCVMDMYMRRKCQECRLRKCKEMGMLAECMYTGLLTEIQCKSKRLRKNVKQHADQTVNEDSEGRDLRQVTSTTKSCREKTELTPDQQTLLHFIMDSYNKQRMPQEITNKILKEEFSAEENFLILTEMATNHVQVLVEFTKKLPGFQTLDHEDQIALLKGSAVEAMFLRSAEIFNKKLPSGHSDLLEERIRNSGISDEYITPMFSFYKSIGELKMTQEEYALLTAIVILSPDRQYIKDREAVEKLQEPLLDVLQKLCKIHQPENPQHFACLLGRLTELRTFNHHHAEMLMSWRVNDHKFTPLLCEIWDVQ
Summary of the method: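 Screen of the Tox21 10K library in quantitative HTS format using FXR-UAS-bla HEK 293T reporter cells. Agonist chenodeoxycholic acid, 50 uM final, added with compounds; 16 h incubation at 37 °C; beta-lactamase FRET fluorescence measured.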

[20] = biological target: Bile acid receptor (Homo sapiens) (UniProt Q96RI1); test: qHTS assay to identify small molecule agonists of the farnesoid-X-receptor (FXR) signaling pathway (AID 743220; active = well fitted activation curve with a large enough effect in the signal ratio in the repeat runs, not every such curve was filed as active; the % refers to the signal ratio)
Summary of the method: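 FXR-UAS-bla HEK 293T cells carrying a UAS-driven beta-lactamase reporter were plated for 5 h at 37C/5% CO2, then exposed to DMSO-dissolved Tox21 10K compounds for 16 h at 37C. A LiveBLAzer B/G FRET substrate was loaded for 2 h at room temperature before fluorescence reading.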
% is set by controls: 0 for no effect and ±100 for the full control effect.

CC1=NS(=O)(=O)c2cc(Cl)ccc2N1
inactive: Potency [1] | Potency [2] | outcome [3] | Potency [4] | outcome [5] | outcome [6] | outcome [7] | outcome [8] | outcome [9] | outcome [10] | outcome [11] | outcome [12] | outcome [13]

CC(=O)OCC(=O)[C@@]1(O)[C@H](C)C[C@H]2[C@@H]3CCC4=CC(=O)C=C[C@]4(C)[C@@]3(F)[C@@H](O)C[C@@]21C
inactive: Potency [1] | Potency [2] | Potency [14] | outcome [3] | outcome [5] | outcome [6] | outcome [7] | outcome [8] | outcome [9] | outcome [10] | outcome [12] | outcome [13] | outcome [15] | outcome [16]

CN1CCC(=C2c3ccccc3CCc3cccnc32)CC1
inactive: Potency [1] | Potency [2] | Potency [17] | outcome [3] | outcome [5] | outcome [6] | outcome [7] | outcome [8] | outcome [9] | outcome [10] | outcome [11] | outcome [12] | outcome [13] | outcome [15] | outcome [18] | outcome [16]

NC(N)=NCCN1CCCCCCC1
inactive: Potency [1] | Potency [2] | activity change, negative = cytotoxicity [3] 6.29% [at 0.55 µM] | activation [4] 4.68% [at 0.756 µM] | viability change, negative = cytotoxic [5] -0.232% [at 0.756 µM] | activity change, negative = cytotoxicity [6] -20.4% [at 0.55 µM] | activation [7] -0.075% [at 0.55 µM] | activity change, negative = cytotoxicity [8] 8.58% [at 0.55 µM] | activation [9] 3.33% [at 0.55 µM] | viability change, negative = cytotoxic [10] 2.8% [at 0.575 µM] | ratio activity, negative = inhibition [11] 5.69% [at 0.575 µM] | viability change, negative = cytotoxic [12] 2.57% [at 0.55 µM] | activity change, negative = cytotoxicity [13] -1.17% [at 0.55 µM] | activity change, negative = cytotoxicity [16] -13.4% [at 0.55 µM]

CC(=O)c1ccc2ccccc2c1
inactive: Potency [1] | Potency [2] | Potency [17] | outcome [3] | outcome [5] | outcome [6] | outcome [7] | outcome [8] | outcome [9] | outcome [10] | outcome [11] | outcome [19] | outcome [20] | outcome [13] | outcome [18] | outcome [16]

C[N+]1(C)[C@@H]2CC(OC(=O)[C@H](CO)c3ccccc3)C[C@H]1[C@@H]1O[C@@H]12 (stereo partly specified)
inactive: Potency [1] | Potency [2] | Potency [17] | outcome [3] | Potency [4] | outcome [5] | outcome [6] | outcome [7] | outcome [8] | outcome [10] | outcome [12] | outcome [13] | outcome [15] | outcome [18] | outcome [16]

O=C(CO)[C@@H](O)[C@H](O)[C@@H](O)CO
inactive: Potency [1] | Potency [2] | Potency [17] | outcome [3] | Potency [4] | outcome [5] | outcome [6] | outcome [7] | outcome [8] | outcome [10] | outcome [12] | outcome [13] | outcome [16]

CC(C)(CCC(=O)O)C(=O)O
inactive: Potency [1] | Potency [2] | Potency [14] | outcome [3] | outcome [5] | outcome [7] | outcome [8] | outcome [10] | outcome [12] | outcome [13] | outcome [15] | outcome [18] | outcome [16]

[O-][n+]1cccc(CO)c1
inactive: Potency [1] | Potency [2] | Potency [17] | outcome [3] | Potency [4] | outcome [5] | outcome [6] | outcome [7] | outcome [8] | outcome [9] | outcome [10] | outcome [11] | outcome [12] | outcome [13] | outcome [15] | outcome [18] | outcome [16]
